The text below walks through data of PubChem BioAssay.

The source made the active and inactive calls.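 How the source made its calls, unless noted: active means inhibition at or above 50% at 10 µM; inactive means inhibition below 50%.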

Assay [1] in a line: inhibitors of TNFa-induced NFkB p65 translocation, primary screen, imaging, HUVEC, MLSMR starter and 10KST1 sets (AID 438;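 active means inhibition above 20% together with a positive visual image hit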;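 further: compound added about 3h40 before a 20 min TNFalpha stimulation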;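 on inhibition: signal is the nuclear over cytoplasmic p65 intensity ratio per well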). The following applies: HUVEC TNFa-induced p65 nuclear translocation; cell count: measured here: nuclei count (cytotoxicity indicator), at 2.08 µM; inhibition: at 2 µM, stronger effect = higher value, 0% TNFa-plus-vehicle, 100% no-TNFa wells.
The nature of assay [2]: inhibitors of mutant huntingtin aggregation, primary screen, imaging, exon1htt(103Q)mCFP cells, high-content imaging (AID 483;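 active means visual image review flags a hit and inhibition of aggregation exceeds 20%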;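 further: compound exposure lasted 3 days before fixation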;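 on nuclei count: percent of the per-plate median nuclei count of sample wells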). The following applies: exon1htt(103Q)mCFP cell line, aggregate imaging, at 2 µM; inhibition of aggregation: stronger effect = higher value; nuclei count: measured here: cell count, toxicity.
The nature of assay [3]: inhibitors of E-selectin induction by TNFa, primary screen, imaging, HUVEC, immunofluorescence, MLSMR starter and 10KST1 sets (AID 487;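 active means visually confirmed hit in the image check and inhibition above 20%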;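 on inhibition: signal is fraction of cell area covered by stained E-selectin grains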;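 on nuclei count: 100% = median nuclei count of all wells on the same plate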). The note with it: HUVEC TNFalpha-induced E-selectin immunofluorescence imaging, at 2 µM; inhibition: stronger effect = higher value; nuclei count: measured here: cell number, toxicity.
Assay [4] concerns the target Voltage-gated potassium channel subunit beta-2 (Rattus norvegicus) (UniProt P62483). Kind of assay: KvBeta enzyme negative modulators, primary screen, biochemical, NADPH fluorescence (AID 622;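 active means fluorescence slope higher than the sample average by over 3 SD, cut at about -0.22 in these data, passing the limit was not always enough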;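 further: slope of raw intensity against log time taken from 70 to 1610 s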). The note with it: recombinant KvBeta, 4-cyanobenzaldehyde reduction, at 10 µM, stronger effect = higher value.
Assay [5] has the same target. Description: KvBeta positive modulators, primary screen, biochemical, NADPH fluorescence (AID 623;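 active means NADPH fluorescence slope more negative than the mean of all samples by about 3 SD, 99.7% confidence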;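 further: fluorescence intensity change per second fitted from 20 to 320 s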). The following applies: Recombinant KvBeta, NADPH fluorescence decrease slope, 10 min; at 10 µM; stronger effect = lower value.
Assay [6] concerns the target Alpha-2C adrenergic receptor (Homo sapiens) (UniProt P18825). Description: modulators of alpha2C/GIRK thallium flux, primary screen, cell-based, HEK293 alpha2C/GIRK1/2 (AID 624;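 active means fluorescence slope after compound addition differing from the mean of all screened samples at 99.7% confidence, in either direction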;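 further: slope of fluorescence ratio to pre-addition baseline per second over 15 to 24 s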). The note with it: thallium flux BTC fluorescence, at 10 µM, actives lie on both sides.
Assay [7] in a line: inhibitors of Sendai virus-induced IRF3 signaling, primary screen, TLR/RLR signaling modifier project, cell-based, Sendai virus stimulus, luciferase, 10K MLSCN set (AID 602276).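 Further: firefly luciferase from ISG56 promoter only with Renilla not read in this screen; 0% = Sendai virus plus DMSO and 100% = medium plus DMSO without virus.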 The following applies: HEK293 RL24 IRF3 luciferase reporter, at 10 µM, stronger effect = higher value.
A short description of assay [8]: inhibitors of poly I:C-induced TLR3 signaling, primary screen, cell-based, poly I:C stimulus, luciferase, 10K MLSCN set (AID 602277;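 active means inhibition of the reporter signal at or above 50%; inactive means inhibition below 50%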). The following applies: HEK293-TLR3 RL24 IRF3 luciferase reporter, at 10 µM, stronger effect = higher value.

Sequence of Voltage-gated potassium channel subunit beta-2 (Rattus norvegicus) (P62483 whole entry, looked up): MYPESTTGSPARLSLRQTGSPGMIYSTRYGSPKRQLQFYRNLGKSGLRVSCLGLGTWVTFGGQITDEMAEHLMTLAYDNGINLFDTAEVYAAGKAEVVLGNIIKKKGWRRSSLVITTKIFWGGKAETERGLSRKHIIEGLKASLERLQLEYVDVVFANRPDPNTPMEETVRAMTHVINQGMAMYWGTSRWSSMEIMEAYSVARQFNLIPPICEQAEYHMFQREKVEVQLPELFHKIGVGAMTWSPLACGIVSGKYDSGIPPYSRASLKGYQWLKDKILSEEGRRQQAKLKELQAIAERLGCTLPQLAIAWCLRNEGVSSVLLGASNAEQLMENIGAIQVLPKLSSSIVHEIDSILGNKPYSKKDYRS
Sequence of Alpha-2C adrenergic receptor (Homo sapiens) (P18825 whole entry, looked up): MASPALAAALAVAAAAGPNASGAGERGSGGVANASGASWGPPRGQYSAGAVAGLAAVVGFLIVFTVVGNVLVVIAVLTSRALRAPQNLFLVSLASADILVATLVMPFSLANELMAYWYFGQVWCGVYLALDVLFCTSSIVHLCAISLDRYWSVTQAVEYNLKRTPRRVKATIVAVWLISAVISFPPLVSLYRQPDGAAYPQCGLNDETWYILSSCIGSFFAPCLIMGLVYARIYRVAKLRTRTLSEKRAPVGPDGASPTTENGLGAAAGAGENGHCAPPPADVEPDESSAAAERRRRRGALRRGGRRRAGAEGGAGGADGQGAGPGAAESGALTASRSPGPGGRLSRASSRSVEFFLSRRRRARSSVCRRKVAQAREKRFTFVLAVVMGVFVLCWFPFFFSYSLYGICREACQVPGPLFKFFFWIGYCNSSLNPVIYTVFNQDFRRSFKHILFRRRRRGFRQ

Regarding `O=C(Nc1cccnc1)Nc1ccccn1`, in assay [1], the cell count is 571. Besides, the inhibition in assay [1] was -4.3% (inactive); in assay [3] it was -6.7% (inactive); in assay [7], -5.87% (inactive); in assay [8] it was 0.317% (inactive). In assay [2], the inhibition of aggregation was 6.4% (inactive). Also, the figures for the nuclei count in assay [2] and in assay [3] were 106% and 74.1%, respectively. Also, in assay [4], the fluorescence slope was -0.432 (inactive). Moreover, the NADPH fluorescence slope in assay [5] was -4.6e-05 (inactive). Besides, the slope in assay [6] was 0.00395 (inactive).

With `CCOCCOc1nc2c(c(=O)n(C)c(=O)n2C)n1Cc1ccc(C)cc1`, the cell count in assay [1] stood at 830. Moreover, the inhibition in assay [1] was 2.3% (inactive); in assay [3], -35.1% (inactive); in assay [7] it was -11.5% (inactive); in assay [8], -21.6% (inactive). The inhibition of aggregation in assay [2] is -33.5% (inactive). For the same compound, the nuclei count in assay [2] was determined as 102%; in assay [3], 114%. In addition, in assay [4], the fluorescence slope was -0.46 (inactive). Besides, the NADPH fluorescence slope in assay [5] is 5.4e-05 (inactive). Also, the slope in assay [6] was 0.00568 (inactive).

With `CCOc1ccc(NC(=O)c2ccc3c(c2)N(Cc2ccc(F)cc2)C(=O)CS3=O)cc1` (centres undefined), the cell count in assay [1] amounted to 659. For the same compound, the inhibition was 0% (inactive) in assay [1], -25.6% (inactive) in assay [3], 5.6% (inactive) in assay [7] and -7.02% (inactive) in assay [8]. For the same compound, the inhibition of aggregation in assay [2] was -4.8% (inactive). Besides, the figures for the nuclei count in assay [2] and in assay [3] were 105% and 113%, respectively. The fluorescence slope in assay [4] is -0.551 (inactive). Also, in assay [5], the NADPH fluorescence slope is -2.5e-05 (inactive). The slope in assay [6] was 0.00664 (inactive).

For `Cn1c(=O)c2c(nc(Br)n2CCSc2nnnn2-c2ccccc2)n(C)c1=O`, the cell count in assay [1] came out at 294. Also, the inhibition is -3.4% (inactive) in assay [1], -7.6% (inactive) in assay [3], 1.27% (inactive) in assay [7] and 1.27% (inactive) in assay [8]. Further, the inhibition of aggregation in assay [2] was 19% (inactive). Also, the nuclei count in assay [2] came out at 94.6%; in assay [3] it was 74.1%. For the same compound, the fluorescence slope in assay [4] is -0.36 (inactive). In addition, the NADPH fluorescence slope in assay [5] was -4.2e-05 (inactive). In addition, the slope in assay [6] was 0.00509 (inactive).

`CCC1C(=O)N=C(SCC(=O)Nc2cccc3ccccc23)NC1=O` (centres undefined): in assay [1], the cell count worked out at 393. Also, the inhibition in assay [1] is -4% (inactive); in assay [3], -41.3% (inactive); in assay [7] it was -15.6% (inactive); in assay [8], 0.719% (inactive). The inhibition of aggregation in assay [2] is 3.1% (inactive). For the same compound, the values for the nuclei count in assay [2] and in assay [3] were 101% and 119%, respectively. The fluorescence slope in assay [4] was -0.564 (inactive). In addition, the NADPH fluorescence slope in assay [5] is -4.5e-05 (inactive). Further, the slope in assay [6] is 0.00593 (inactive).

With `COc1ccc2[nH]c(=O)c(CN(C(=O)c3ccncc3)C(C)C)cc2c1`, in assay [1], the cell count was determined as 438. Also, the inhibition in assay [1] is -6.2% (inactive); in assay [3] it was -13% (inactive); in assay [7] it was 8.68% (inactive); in assay [8], 37.7% (inactive). The inhibition of aggregation in assay [2] is 4.6% (inactive). In addition, the nuclei count in assay [2] was determined as 120%; in assay [3] it was 147%. Further, in assay [4], the fluorescence slope is -0.448 (inactive). The NADPH fluorescence slope in assay [5] is -5.5e-05 (inactive). For the same compound, the slope in assay [6] was 0.00387 (inactive).

On to `CCOC(=O)N1CCN(C(=O)CSc2ncnc3ccccc23)CC1`, for which the cell count in assay [1] stood at 747. Also, the inhibition was -1.6% (inactive) in assay [1], -10.3% (inactive) in assay [3], 1.11% (inactive) in assay [7] and -8.53% (inactive) in assay [8]. In addition, in assay [2], the inhibition of aggregation was -8.8% (inactive). For the same compound, the nuclei count in assay [2] came to 120%; in assay [3], 115%. Moreover, the fluorescence slope in assay [4] was -0.525 (inactive). Further, the NADPH fluorescence slope in assay [5] was -2.4e-05 (inactive). The slope in assay [6] is 0.00632 (inactive).

Take `Cc1ccc(S(=O)(=O)N(CC(=O)NCc2ccco2)Cc2ccccc2F)cc1`: the cell count in assay [1] stood at 308. Also, the inhibition in assay [1] was 2.4% (inactive); in assay [3], -3.2% (inactive); in assay [7] it was 8.9% (inactive); in assay [8] it was 11.9% (inactive). Moreover, the inhibition of aggregation in assay [2] was 14% (inactive). Also, the nuclei count was determined as 92.3% in assay [2] and 103% in assay [3]. The fluorescence slope in assay [4] was -0.524 (inactive). Moreover, in assay [5], the NADPH fluorescence slope was 1.7e-06 (inactive). The slope in assay [6] is 0.00527 (inactive).

For the compound `CC1=C(C(=O)Nc2ccccc2C)C2(CCCC2)C(C(N)=O)C(=O)N1` (centres undefined), the cell count in assay [1] was found to be 683. Also, the inhibition in assay [1] is 0% (inactive); in assay [3], -126% (inactive); in assay [7], 13.6% (inactive); in assay [8] it was 17.8% (inactive). In addition, in assay [2], the inhibition of aggregation is -25.1% (inactive). For the same compound, the nuclei count in assay [2] worked out at 99%; in assay [3], 106%. Moreover, the fluorescence slope in assay [4] is -0.483 (inactive). In addition, the NADPH fluorescence slope in assay [5] was -4.6e-05 (inactive). In addition, the slope in assay [6] is 0.0058 (inactive).

Regarding `O=C(Nc1ccccc1)N1CCC(c2ccccc2)C1` (centres undefined), in assay [1], the cell count is 331. In addition, the inhibition in assay [1] was 23.5% (inactive); in assay [3], 13.1% (inactive); in assay [7], -49.3% (inactive); in assay [8] it was -82.3% (inactive). Moreover, the inhibition of aggregation in assay [2] was 3% (inactive). Moreover, the nuclei count in assay [2] was 101%; in assay [3], 103%. In addition, the fluorescence slope in assay [4] was -0.481 (inactive). Moreover, the NADPH fluorescence slope in assay [5] was -9.5e-06 (inactive). Further, in assay [6], the slope is 0.00694 (inactive).

For the compound `COc1ccc(C2CC(=O)C3=C(C2)Nc2ccccc2N(C(=O)C2CC2)C3c2cccnc2)cc1OC` (centres undefined), the cell count in assay [1] is 683. Moreover, the inhibition in assay [1] is -10.9% (inactive); in assay [3] it was 0.8% (inactive); in assay [7] it was 10.6% (inactive); in assay [8], 17.6% (inactive). Further, the inhibition of aggregation in assay [2] is -43.4% (inactive). For the same compound, the nuclei count in assay [2] worked out at 87.2%; in assay [3] it was 98.6%. Also, the fluorescence slope in assay [4] is -0.367 (inactive). Moreover, the NADPH fluorescence slope in assay [5] is 7.5e-06 (inactive). Further, the slope in assay [6] was 0.00392 (inactive).

Take `CCOc1nc(OCC)nc(N2CCC(C)CC2)n1`: in assay [1], the cell count was found to be 499. Moreover, the inhibition is 9.1% (inactive) in assay [1], -118% (inactive) in assay [3], 16.6% (inactive) in assay [7] and 20.5% (inactive) in assay [8]. Moreover, the inhibition of aggregation in assay [2] was 5.9% (inactive). The nuclei count in assay [2] turned out to be 106%; in assay [3], 138%. The fluorescence slope in assay [4] was -0.242 (inactive). The NADPH fluorescence slope in assay [5] is -3.2e-05 (inactive). In addition, the slope in assay [6] is 0.005 (inactive).

For `CN(C)S(=O)(=O)c1ccc(/C(O)=C2/C(=O)C(=O)N(CCN3CCCCC3)C2c2cccnc2)cc1` (centres undefined), in assay [1], the cell count was 391. Further, the inhibition was 5.5% (inactive) in assay [1], -68.5% (inactive) in assay [3], -17.9% (inactive) in assay [7] and -24% (inactive) in assay [8]. For the same compound, in assay [2], the inhibition of aggregation was 5.7% (inactive). The nuclei count was 88.2% in assay [2] and 113% in assay [3]. The fluorescence slope in assay [4] was -0.396 (inactive). In assay [5], the NADPH fluorescence slope is 2e-05 (inactive). Further, in assay [6], the slope is 0.00576 (inactive).

Regarding `COc1cc(OC)cc(-c2nc(N)n[nH]2)c1`, the cell count in assay [1] amounted to 455. Also, the inhibition was 3.7% (inactive) in assay [1], -33% (inactive) in assay [3], 10.7% (inactive) in assay [7] and 12% (inactive) in assay [8]. For the same compound, in assay [2], the inhibition of aggregation was 0% (inactive). Besides, the nuclei count was found to be 105% in assay [2] and 104% in assay [3]. Moreover, in assay [4], the fluorescence slope is -0.411 (inactive). Besides, the NADPH fluorescence slope in assay [5] is -5.5e-05 (inactive). Besides, the slope in assay [6] is 0.00517 (inactive).
